This is an account of results in ChEMBL document CHEMBL2218924, “A broad activity screen in support of a chemogenomic map for kinase signalling research and drug discovery” (Biochem J, 2013).

Test [1] addresses T1, Protein kinase C zeta type (Homo sapiens) (UniProt Q05513).
T1 sequence (whole entry): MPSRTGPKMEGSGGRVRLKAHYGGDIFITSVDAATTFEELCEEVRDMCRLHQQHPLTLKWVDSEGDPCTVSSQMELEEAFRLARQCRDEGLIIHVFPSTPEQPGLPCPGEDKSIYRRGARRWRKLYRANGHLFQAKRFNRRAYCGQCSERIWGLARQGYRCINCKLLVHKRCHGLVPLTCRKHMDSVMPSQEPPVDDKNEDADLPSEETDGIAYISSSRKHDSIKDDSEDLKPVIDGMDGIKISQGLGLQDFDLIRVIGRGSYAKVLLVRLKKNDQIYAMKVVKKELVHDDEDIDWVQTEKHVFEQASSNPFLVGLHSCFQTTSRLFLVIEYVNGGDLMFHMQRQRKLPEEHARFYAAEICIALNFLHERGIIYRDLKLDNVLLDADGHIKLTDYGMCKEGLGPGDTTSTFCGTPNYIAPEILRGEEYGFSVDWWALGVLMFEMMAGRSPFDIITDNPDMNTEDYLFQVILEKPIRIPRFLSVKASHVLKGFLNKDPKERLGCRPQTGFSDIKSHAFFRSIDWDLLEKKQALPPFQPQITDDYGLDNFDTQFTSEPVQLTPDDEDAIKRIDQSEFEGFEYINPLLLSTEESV
To be noted: at 1 µM.

Test [2] addresses T2, Mitogen-activated protein kinase kinase kinase 5 (Homo sapiens) (UniProt Q99683).
T2 sequence (whole entry): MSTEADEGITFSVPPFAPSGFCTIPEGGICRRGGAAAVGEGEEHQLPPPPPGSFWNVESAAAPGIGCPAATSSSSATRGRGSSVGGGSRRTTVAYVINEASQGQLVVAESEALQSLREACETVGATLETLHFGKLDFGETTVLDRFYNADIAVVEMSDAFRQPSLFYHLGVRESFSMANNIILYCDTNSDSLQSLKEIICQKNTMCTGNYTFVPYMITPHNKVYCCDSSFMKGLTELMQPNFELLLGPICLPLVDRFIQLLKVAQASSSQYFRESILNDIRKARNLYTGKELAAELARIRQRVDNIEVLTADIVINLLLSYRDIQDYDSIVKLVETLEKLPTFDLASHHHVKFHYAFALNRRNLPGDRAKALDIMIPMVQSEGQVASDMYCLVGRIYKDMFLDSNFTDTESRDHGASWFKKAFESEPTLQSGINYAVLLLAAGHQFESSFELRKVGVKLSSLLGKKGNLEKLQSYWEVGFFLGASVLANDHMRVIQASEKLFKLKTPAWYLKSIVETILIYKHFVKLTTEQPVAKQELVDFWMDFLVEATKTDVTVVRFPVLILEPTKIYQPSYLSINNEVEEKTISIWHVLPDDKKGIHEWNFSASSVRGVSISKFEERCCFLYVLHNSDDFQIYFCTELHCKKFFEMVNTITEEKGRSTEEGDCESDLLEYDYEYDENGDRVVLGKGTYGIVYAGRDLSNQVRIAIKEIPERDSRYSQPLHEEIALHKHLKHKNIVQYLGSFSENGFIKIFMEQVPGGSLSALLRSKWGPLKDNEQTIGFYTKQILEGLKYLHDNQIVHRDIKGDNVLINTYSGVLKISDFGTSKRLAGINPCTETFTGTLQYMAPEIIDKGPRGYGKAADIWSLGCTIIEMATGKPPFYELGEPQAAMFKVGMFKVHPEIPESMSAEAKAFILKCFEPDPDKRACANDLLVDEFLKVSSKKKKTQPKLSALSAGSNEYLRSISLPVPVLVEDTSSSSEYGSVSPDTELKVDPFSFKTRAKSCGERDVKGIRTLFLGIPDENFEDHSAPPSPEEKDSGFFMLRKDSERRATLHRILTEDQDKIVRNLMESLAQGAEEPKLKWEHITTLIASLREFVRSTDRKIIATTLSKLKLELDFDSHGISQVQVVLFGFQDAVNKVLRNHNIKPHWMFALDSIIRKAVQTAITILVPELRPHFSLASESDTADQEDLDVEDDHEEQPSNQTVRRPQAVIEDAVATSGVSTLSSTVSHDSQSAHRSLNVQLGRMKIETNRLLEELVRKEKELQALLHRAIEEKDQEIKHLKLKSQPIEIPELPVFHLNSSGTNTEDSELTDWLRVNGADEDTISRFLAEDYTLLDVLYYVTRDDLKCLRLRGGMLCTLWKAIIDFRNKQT
To be noted: at 10 µM.

Test [3] has as its target Tyrosine-protein kinase ABL1 (Homo sapiens) (UniProt P00519). To be noted: at 1 µM.
For test [4] the target is unchanged. The conditions noted are these: at 10 µM.
Test [5] deals with Tyrosine-protein kinase ABL2 (Homo sapiens) (UniProt P42684). To be noted: at 10 µM.
Tyrosine-protein kinase ABL2 (Homo sapiens), sequence (P42684 whole entry): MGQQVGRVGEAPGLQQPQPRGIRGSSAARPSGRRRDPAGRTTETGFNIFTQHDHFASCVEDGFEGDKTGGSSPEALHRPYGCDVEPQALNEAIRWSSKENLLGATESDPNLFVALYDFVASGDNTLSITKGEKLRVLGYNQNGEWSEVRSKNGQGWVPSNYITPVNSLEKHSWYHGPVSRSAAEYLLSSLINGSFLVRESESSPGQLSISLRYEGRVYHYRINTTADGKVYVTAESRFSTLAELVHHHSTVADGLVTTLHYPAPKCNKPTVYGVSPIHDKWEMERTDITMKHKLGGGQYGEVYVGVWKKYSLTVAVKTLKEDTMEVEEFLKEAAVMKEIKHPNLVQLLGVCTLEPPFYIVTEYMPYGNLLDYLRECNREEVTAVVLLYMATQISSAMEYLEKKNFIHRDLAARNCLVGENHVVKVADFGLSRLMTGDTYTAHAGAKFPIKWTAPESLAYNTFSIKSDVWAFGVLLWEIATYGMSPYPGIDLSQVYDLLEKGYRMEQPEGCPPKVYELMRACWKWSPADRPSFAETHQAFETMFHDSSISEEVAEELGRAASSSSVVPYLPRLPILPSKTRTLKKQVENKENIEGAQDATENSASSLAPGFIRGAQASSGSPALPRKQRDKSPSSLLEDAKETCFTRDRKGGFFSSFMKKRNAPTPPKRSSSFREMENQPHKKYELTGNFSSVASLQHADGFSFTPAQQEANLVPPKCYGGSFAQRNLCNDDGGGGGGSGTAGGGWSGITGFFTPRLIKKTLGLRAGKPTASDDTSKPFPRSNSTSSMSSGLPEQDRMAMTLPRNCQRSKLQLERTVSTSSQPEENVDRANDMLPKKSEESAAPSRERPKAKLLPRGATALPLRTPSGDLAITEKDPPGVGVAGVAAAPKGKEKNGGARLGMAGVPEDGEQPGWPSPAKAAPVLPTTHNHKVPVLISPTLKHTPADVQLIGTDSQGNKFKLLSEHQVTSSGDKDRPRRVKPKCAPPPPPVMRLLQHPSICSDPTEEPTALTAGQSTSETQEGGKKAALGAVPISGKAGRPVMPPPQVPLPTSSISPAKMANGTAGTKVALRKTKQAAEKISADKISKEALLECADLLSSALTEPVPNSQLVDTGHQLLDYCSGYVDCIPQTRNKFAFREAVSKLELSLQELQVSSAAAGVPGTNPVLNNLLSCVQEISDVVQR
Test [6] concerns the target T3, Aurora kinase A (Homo sapiens) (UniProt O14965).
T3 sequence (whole entry): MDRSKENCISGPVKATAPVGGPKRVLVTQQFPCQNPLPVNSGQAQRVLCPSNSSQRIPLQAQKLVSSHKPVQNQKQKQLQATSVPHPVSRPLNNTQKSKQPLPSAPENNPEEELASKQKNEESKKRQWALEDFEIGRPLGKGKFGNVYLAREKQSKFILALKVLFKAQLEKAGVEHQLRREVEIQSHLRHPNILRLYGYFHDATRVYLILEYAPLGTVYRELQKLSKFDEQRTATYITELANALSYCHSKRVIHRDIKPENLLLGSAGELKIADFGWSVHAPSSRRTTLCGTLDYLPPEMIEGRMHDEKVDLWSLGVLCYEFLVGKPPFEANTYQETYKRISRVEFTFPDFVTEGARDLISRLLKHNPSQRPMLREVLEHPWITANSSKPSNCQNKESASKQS
The conditions noted are these: at 1 µM.

The target of test [7] is T3, Aurora kinase A (Homo sapiens). The conditions noted are these: at 10 µM.
For test [8], the target named is Aurora kinase B (Homo sapiens) (UniProt Q96GD4). The conditions noted are these: at 1 µM.
Aurora kinase B (Homo sapiens), sequence (Q96GD4 whole entry): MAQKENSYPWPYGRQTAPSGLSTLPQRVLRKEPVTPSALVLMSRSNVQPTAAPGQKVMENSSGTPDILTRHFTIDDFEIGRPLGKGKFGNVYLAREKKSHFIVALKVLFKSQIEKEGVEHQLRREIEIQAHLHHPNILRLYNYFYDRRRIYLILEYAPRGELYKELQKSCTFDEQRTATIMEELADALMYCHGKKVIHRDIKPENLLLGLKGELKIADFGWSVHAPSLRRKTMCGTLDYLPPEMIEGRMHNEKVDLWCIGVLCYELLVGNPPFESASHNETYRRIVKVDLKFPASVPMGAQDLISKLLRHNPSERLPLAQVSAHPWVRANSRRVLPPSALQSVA
The target is the same in test [9]. To be noted: at 10 µM.
Test [10] deals with T4, Aurora kinase C (Homo sapiens) (UniProt Q9UQB9).
T4 sequence (whole entry): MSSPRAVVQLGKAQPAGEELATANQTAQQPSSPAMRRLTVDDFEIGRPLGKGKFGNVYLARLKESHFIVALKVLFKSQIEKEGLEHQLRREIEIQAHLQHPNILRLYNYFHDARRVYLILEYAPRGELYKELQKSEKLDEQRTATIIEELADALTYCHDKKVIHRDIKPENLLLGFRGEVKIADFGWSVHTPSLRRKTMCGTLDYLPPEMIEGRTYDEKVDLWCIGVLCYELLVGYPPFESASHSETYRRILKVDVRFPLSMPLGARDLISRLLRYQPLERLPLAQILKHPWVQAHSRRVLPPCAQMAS
The conditions noted are these: at 1 µM.

The target in test [11] is T4, Aurora kinase C (Homo sapiens). To be noted: at 10 µM.
The target in test [12] is Tyrosine-protein kinase receptor UFO (Homo sapiens) (UniProt P30530). To be noted: at 1 µM.
Tyrosine-protein kinase receptor UFO (Homo sapiens), sequence (P30530 whole entry): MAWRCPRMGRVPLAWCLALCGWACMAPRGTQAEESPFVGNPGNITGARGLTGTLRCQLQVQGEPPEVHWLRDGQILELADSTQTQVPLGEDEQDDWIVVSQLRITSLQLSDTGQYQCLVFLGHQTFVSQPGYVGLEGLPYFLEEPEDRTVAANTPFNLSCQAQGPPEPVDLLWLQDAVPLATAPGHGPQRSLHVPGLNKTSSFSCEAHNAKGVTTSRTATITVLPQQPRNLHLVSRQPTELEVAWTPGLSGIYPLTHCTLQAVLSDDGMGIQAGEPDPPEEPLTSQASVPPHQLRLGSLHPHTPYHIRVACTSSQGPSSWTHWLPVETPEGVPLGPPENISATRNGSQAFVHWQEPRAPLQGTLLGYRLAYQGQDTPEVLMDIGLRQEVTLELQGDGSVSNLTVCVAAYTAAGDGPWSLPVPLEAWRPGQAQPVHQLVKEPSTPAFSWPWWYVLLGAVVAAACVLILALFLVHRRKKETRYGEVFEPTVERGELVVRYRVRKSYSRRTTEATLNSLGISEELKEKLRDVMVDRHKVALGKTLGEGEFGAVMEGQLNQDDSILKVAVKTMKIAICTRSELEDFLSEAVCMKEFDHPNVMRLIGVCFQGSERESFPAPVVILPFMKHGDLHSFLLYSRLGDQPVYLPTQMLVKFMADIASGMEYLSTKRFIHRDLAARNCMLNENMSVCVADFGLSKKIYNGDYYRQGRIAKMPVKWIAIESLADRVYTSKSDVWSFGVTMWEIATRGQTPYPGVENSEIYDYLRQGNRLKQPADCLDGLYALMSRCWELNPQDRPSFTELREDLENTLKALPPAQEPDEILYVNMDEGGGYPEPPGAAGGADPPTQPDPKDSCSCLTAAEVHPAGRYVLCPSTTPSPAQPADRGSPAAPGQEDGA
The target is the same in test [13]. To be noted: at 10 µM.
Test [14] has as its target Protein-tyrosine kinase 6 (Homo sapiens) (UniProt Q13882). To be noted: at 1 µM.
The target is the same in test [15]. To be noted: at 10 µM.
Test [16] concerns the target Tyrosine-protein kinase BTK (Homo sapiens) (UniProt Q06187). To be noted: at 1 µM.
The target is the same in test [17]. The conditions noted are these: at 10 µM.
Test [18] concerns the target Tyrosine-protein kinase Blk (Homo sapiens) (UniProt P51451). The conditions noted are these: at 1 µM.
Test [19] has the same target. To be noted: at 10 µM.
The target in test [20] is Tyrosine-protein kinase ABL2 (Homo sapiens) (UniProt P42684). To be noted: at 1 µM.

Protein-tyrosine kinase 6 (Homo sapiens), sequence (Q13882 whole entry, looked up): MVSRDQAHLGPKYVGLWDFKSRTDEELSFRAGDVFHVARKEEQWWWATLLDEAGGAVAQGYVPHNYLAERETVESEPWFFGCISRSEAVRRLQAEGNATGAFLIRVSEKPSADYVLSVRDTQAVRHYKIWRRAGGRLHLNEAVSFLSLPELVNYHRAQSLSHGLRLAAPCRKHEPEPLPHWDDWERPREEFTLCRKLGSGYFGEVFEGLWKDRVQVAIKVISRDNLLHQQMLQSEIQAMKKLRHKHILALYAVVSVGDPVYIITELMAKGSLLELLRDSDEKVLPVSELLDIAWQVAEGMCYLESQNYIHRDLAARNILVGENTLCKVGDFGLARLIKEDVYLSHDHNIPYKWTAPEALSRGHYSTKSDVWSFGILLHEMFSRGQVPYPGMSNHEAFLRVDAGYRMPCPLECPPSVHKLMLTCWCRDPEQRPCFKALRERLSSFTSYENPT
Tyrosine-protein kinase ABL1 (Homo sapiens), sequence (P00519 whole entry): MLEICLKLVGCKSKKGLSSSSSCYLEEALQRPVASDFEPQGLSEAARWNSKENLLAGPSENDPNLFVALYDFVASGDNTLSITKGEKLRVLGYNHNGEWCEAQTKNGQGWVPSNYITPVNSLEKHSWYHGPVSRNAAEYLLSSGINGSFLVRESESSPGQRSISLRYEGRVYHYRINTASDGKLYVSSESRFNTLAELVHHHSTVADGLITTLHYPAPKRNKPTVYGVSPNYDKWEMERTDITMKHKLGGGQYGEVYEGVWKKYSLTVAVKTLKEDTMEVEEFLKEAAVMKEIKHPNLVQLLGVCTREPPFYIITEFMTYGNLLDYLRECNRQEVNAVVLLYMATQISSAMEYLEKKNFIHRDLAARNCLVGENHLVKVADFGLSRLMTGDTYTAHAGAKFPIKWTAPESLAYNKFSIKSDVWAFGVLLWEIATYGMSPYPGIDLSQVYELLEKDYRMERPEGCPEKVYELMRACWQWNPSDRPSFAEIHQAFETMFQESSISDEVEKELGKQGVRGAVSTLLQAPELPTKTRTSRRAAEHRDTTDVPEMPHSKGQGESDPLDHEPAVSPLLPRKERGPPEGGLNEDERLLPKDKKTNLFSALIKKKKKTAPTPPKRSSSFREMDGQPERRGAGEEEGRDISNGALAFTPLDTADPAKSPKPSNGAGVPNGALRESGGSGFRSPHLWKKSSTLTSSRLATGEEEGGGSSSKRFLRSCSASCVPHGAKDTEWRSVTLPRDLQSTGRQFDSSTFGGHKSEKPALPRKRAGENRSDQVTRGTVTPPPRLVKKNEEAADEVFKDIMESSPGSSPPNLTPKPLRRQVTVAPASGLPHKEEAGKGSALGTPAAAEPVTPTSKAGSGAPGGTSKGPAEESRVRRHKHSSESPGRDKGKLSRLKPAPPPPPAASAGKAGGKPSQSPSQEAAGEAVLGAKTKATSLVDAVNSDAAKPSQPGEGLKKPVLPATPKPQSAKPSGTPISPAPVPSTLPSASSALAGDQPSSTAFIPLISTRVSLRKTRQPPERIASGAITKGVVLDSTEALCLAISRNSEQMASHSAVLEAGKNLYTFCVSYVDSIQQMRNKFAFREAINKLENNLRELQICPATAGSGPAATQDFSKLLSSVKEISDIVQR
Tyrosine-protein kinase Blk (Homo sapiens), sequence (P51451 2-505 limits assumed): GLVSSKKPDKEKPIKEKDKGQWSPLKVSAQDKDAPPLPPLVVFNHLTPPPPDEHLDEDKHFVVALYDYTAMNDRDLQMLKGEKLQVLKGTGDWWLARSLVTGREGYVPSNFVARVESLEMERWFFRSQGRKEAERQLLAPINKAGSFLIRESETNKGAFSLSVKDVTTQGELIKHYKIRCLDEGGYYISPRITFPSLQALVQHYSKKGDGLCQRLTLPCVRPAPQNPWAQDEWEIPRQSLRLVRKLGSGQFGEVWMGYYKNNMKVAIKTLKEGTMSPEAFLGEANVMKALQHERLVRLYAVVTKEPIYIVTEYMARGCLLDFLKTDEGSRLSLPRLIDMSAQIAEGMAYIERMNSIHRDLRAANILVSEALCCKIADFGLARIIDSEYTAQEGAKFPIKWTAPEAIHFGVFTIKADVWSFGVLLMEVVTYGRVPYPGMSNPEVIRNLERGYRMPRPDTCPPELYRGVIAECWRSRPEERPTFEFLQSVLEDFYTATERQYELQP

Turning to `COc1cc2ncnc(Nc3ccc(NC(=O)c4ccccc4)cc3)c2cc1OC`, the residual activity was 110% (inactive) in test [1]; 100% in [2]; 101% in [3]; 81% in test [4]; 93% in test [5]; 18% in test [6]. The residual activity in test [7] came to 12%; in [8], 2%; in test [9], 0%; in test [10] it was 44%; in test [11], 4%; in test [12], 99%. Further, the residual activity in test [13] was 40%; in test [14] it was 35%; in test [15] it was 10%; in [16], 90%; in [17] it was 68%; in [18] it was 20%. Besides, the residual activity in [19] is 2%.

As for `O=C1NC(=O)/C(=C/c2ccc3c(c2)OC(F)(F)O3)S1`, the residual activity in test [1] was 97% (inactive); in test [2] it was 97%; in test [3] it was 103%; in test [4], 79%; in [20], 94%; in test [5], 98%. In addition, the residual activity amounted to 90% in [6]; 57% in test [7]; 74% in [8]; 64% in test [9]; 110% in test [10]; 80% in [11]. For the same molecule, the residual activity in test [12] was 98%; in test [13], 84%; in test [14], 110%; in test [15], 104%; in test [16], 86%; in test [17] it was 95%. Further, the residual activity came out at 119% in test [18] and 94% in test [19].

Regarding `N#CCCc1ccc2c(c1)-c1[nH]c3ccc([N+](=O)[O-])cc3c1CC(=O)N2`, the residual activity is 69% (inactive) in [1]; 31% in [3]; 13% in [4]; 48% in test [20]; 17% in test [5]; 61% in [6]. Moreover, the residual activity in test [7] is 37%; in test [8] it was 8%; in test [9], 1%; in test [10], 63%; in test [11], 22%; in test [12], 57%. Also, the residual activity in test [13] was found to be 35%; in test [16] it was 79%; in [17], 66%; in [18], 24%; in [19] it was 11%.

Turning to `Cc1cc(Nc2nc(-c3ccccc3)nc3ccccc23)n[nH]1`, the residual activity in test [1] was 110% (inactive); in [2], 100%; in [3] it was 54%; in [20] it was 33%; in test [5] it was 3%; in test [6], 1%. For the same molecule, the residual activity in test [7] is 0%; in test [8], -2%; in test [9], 0%; in [10], 7%; in [11], 4%; in [12] it was 33%. In addition, the residual activity in test [13] came to 3%; in [14], 40%; in test [15], 4%; in test [16], 19%; in test [17], 0%; in test [18], 9%. In addition, the residual activity in test [19] was found to be 1%.

As for `Cc1cccc(-c2[nH]c(C(C)(C)C)nc2-c2ccc3c(c2)OCO3)n1`, the residual activity was 88% in [2]; 96% in test [3]; 102% in test [4]; 97% in [5]; 93% in test [6]; 106% in test [8]. For the same molecule, the residual activity in [9] was determined as 95%; in test [11] it was 82%; in test [12], 87%; in test [13], 81%; in test [15] it was 102%; in test [19], 106%.

As for `Cc1cc2ncc(-c3ccccc3)nc2cc1C`, the residual activity in [1] was 106% (inactive); in test [2], 83%; in test [3], 92%; in [4], 87%; in test [20], 96%; in [5], 103%. The residual activity came to 77% in test [6]; 96% in [7]; 87% in [8]; 75% in test [9]; 104% in test [10]; 87% in test [11]. Further, the residual activity is 100% in [12]; 88% in test [13]; 103% in [14]; 101% in test [15]; 94% in test [16]; 105% in test [17]. In test [19], the residual activity stood at 95%.

Turning to `c1ccc2c(-c3ccncc3)c[nH]c2c1`, the residual activity in test [1] was 94% (inactive); in test [2] it was 77%; in [3] it was 98%; in [4], 100%; in test [20], 110%; in test [5], 72%. The residual activity in test [6] turned out to be 99%; in test [7], 76%; in test [8], 92%; in [9], 70%; in test [10], 66%; in test [11] it was 46%. Also, the residual activity is 81% in [12]; 75% in test [13]; 95% in test [14]; 75% in test [15]; 99% in test [16]; 107% in [19].

Take `CC(C)n1cnc2c(NCc3ccccc3)nc(NCCCO)nc21`: the residual activity in test [1] is 98% (inactive); in [2], 102%; in [3], 96%; in test [4] it was 81%; in test [20] it was 93%; in test [5] it was 89%. Also, the residual activity in [6] worked out at 109%; in test [7] it was 114%; in test [8] it was 99%; in test [9] it was 85%; in [10] it was 95%; in test [11] it was 89%. Also, the residual activity in [12] is 105%; in test [13], 75%; in test [14], 89%; in test [15] it was 82%; in [16], 93%; in test [17], 94%. Besides, the values for the residual activity in [18] and in test [19] were 78% and 71%, respectively.
